Measurements published in PubChem BioAssay AID1159580 (chemical genetic matrix, 2015).
Values joined by “and” are separate entries in the source; they are usually repeats but may differ in a detail not shown here. Equal values may be shown once. In all, about 5,500 compounds went through this assay and about 2,000 (36%) were called active. Not shown: some 18% with an inconclusive outcome. No stated cut-off is given here; in the data, active means normalized growth mostly below about 0.91 (no sharp cut-off); inconclusive means no clear call, values can overlap the other calls; inactive means mostly above about 0.92. This is one part of the list.

Experiment: chemical genetic growth profiling, strain panel (AID 1159580);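 further: tested at 20 µM; growth read once vehicle control cultures reached saturation at 30 °C; 1 = growth at the plate median or of vehicle wells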
Conditions: S. cerevisiae deletion strains, growth OD

Measured: normalized growth

CC(C)C1CCC(C(=O)N[C@@H](Cc2ccccc2)C(=O)O)CC1 (some centres not stated)
inactive: locus YAL013W, strain DEP1, stronger effect = lower value 0.994 | locus YAL021C, strain ccr4, stronger effect = lower value 0.97 | locus YAL026C, strain drs2, stronger effect = lower value 0.978 | locus YAL030W, strain snc1, stronger effect = lower value 0.975 | locus YBL061C, strain skt5, stronger effect = lower value 0.973 | locus YBR009C, strain hhf1, stronger effect = lower value 0.983 | locus YBR021W, strain FUR4, stronger effect = lower value 0.969 | locus YBR023C, strain chs3, stronger effect = lower value 0.973 | locus YBR171W, strain sec66, stronger effect = lower value 0.962 | locus YBR229C, strain ROT2, stronger effect = lower value 1.01 | locus YBR231C, strain swc5, stronger effect = lower value 0.956 | locus YBR279W, strain paf1, stronger effect = lower value 0.973 | locus YCL011C, strain gbp2, stronger effect = lower value 0.976 | locus YCL016C, strain dcc1, stronger effect = lower value 0.967 | locus YCL029C, strain bik1, stronger effect = lower value 1.02 | locus YCL061C, strain MRC1, stronger effect = lower value 0.972 | locus YCL069W, strain vba3, stronger effect = lower value 0.979 | locus YCR088W, strain abp1, stronger effect = lower value 0.971 | locus YDL005C, strain med2, stronger effect = lower value 0.974 | locus YDL035C, strain GPR1, stronger effect = lower value 0.982 | locus YDL040C, strain nat1, stronger effect = lower value 0.974 | locus YDL074C, strain BRE1, stronger effect = lower value 0.987 | locus YDL101C, strain DUN1, stronger effect = lower value 1 | locus YDL134C, strain PPH21, stronger effect = lower value 1.01 | locus YDL185W, strain tfp1, stronger effect = lower value 1.02 | locus YDL192W, strain arf1, stronger effect = lower value 1.01 | locus YDR001C, strain nth1, stronger effect = lower value 0.972 | locus YDR069C, strain doa4, stronger effect = lower value 0.986 | locus YDR101C, strain arx1, stronger effect = lower value 1.02 | locus YDR137W, strain rgp1, stronger effect = lower value 0.96 | locus YDR150W, strain NUM1, stronger effect = lower value 0.995 | locus YDR159W, strain sac3, stronger effect = lower value 0.989 | locus YDR162C, strain NBP2, stronger effect = lower value 0.987 | locus YDR195W, strain ref2 0.962 | locus YDR297W, strain sur2, stronger effect = lower value 0.976 | locus YDR318W, strain mcm21, stronger effect = lower value 1.01 | locus YDR334W, strain swr1, stronger effect = lower value 0.968 | locus YDR335W, strain msn5, stronger effect = lower value 0.974 | locus YDR388W, stronger effect = lower value 1.01 | locus YDR392W, strain spt3, stronger effect = lower value 0.985 | locus YDR502C, strain sam2, stronger effect = lower value 1.01 | locus YEL003W, strain gim4, stronger effect = lower value 0.988 | locus YEL037C, strain rad23, stronger effect = lower value 0.971 | locus YEL061C, strain CIN8 (second series), stronger effect = lower value 0.973 | locus YEL061C, strain CIN8, stronger effect = lower value 0.992 | locus YER015W, strain faa2, stronger effect = lower value 0.986 | locus YER016W, strain bim1, stronger effect = lower value 0.98 | locus YER110C, stronger effect = lower value 1.02 | locus YER111C, strain swi4, stronger effect = lower value 0.98 | locus YER155C, strain BEM2 (second series), stronger effect = lower value 0.958 | locus YER155C, strain BEM2, stronger effect = lower value 0.928 | locus YER167W, strain BCK2, stronger effect = lower value 0.994 | locus YFR010W, strain ubp6, stronger effect = lower value 0.968 | locus YGL078C, strain dbp3, stronger effect = lower value 1.01 | locus YGL086W, strain mad1, stronger effect = lower value 1.01 | locus YGL167C, strain pmr1, stronger effect = lower value 0.967 | locus YGL173C, strain kem1, stronger effect = lower value 0.97 | locus YGL227W, strain vid30, stronger effect = lower value 0.969 | locus YGL240W, strain doc1, stronger effect = lower value 0.985 | locus YGL248W, strain PDE1, stronger effect = lower value 1.01 | locus YGL253W, strain hxk2, stronger effect = lower value 0.97 | locus YGR078C, strain PAC10, stronger effect = lower value 0.984 | locus YGR135W, strain pre9, stronger effect = lower value 1.01 | locus YGR229C, strain SMI1, stronger effect = lower value 0.949 | locus YGR252W, strain gcn5, stronger effect = lower value 0.994 | locus YHR013C, strain ard1, stronger effect = lower value 0.953 | locus YHR027C, strain rpn1, stronger effect = lower value 0.993 | locus YHR030C, strain SLT2, stronger effect = lower value 1.01 and 0.98 | locus YHR079C, strain IRE1 (second series), stronger effect = lower value 1.01 | locus YHR079C, strain IRE1, stronger effect = lower value 0.986 | locus YHR094C, strain hxt1, stronger effect = lower value 1.01 | locus YHR129C, strain ARP1, stronger effect = lower value 1.01 | locus YHR142W, strain chs7, stronger effect = lower value 0.965 | locus YHR200W, strain rpn10, stronger effect = lower value 1.01 | locus YIL066C, strain RNR3, stronger effect = lower value 0.989 | locus YIL073C, strain SPO22, stronger effect = lower value 0.989 | locus YIL125W, strain kgd1, stronger effect = lower value 1.01 | locus YIR030C, strain dcg1, stronger effect = lower value 1.02 | locus YJL092W, strain hpr5, stronger effect = lower value 0.983 | locus YJL095W, strain BCK1 (second series), stronger effect = lower value 0.979 | locus YJL095W, strain BCK1, stronger effect = lower value 1 and 1.02 | locus YJL115W, strain asf1, stronger effect = lower value 0.978 | locus YJL129C, strain trk1, stronger effect = lower value 0.963 | locus YJL134W, strain LCB3, stronger effect = lower value 0.996 | locus YJL154C, strain vps35, stronger effect = lower value 0.973 | locus YJL164C, strain tpk1, stronger effect = lower value 0.992 | locus YJL166W, strain qcr8, stronger effect = lower value 0.979 | locus YJL168C, strain set2, stronger effect = lower value 1.01 | locus YJL187C, strain SWE1 (second series), stronger effect = lower value 1.01 | locus YJL187C, strain SWE1, stronger effect = lower value 0.983 | locus YJR043C, strain POL32, stronger effect = lower value 0.99 | locus YJR066W, strain TOR1, stronger effect = lower value 0.956
